# Reference: PubChem BioAssay (Tox21)
# “And” between values parts separate entries of the source, which are not always exact repeats. Equal entries are not always repeated. A number with no mark means an inactive call. Records with an inconclusive call do not appear. Entries that show only a call come without a potency. The source made the active and inactive calls. Unless noted, the call rests on the fitted dose curve; in most records, active means well fitted curve in the direction sought with a large enough effect in the repeat runs; inconclusive means weak or mixed curves; inactive means no such curve, though single readings can be large; an effect the other way counts as inactive or inconclusive.
# Assays:
# [1] = qHTS assay to identify small molecule agonists of the sonic hedgehog signaling (Shh) pathway (AID 1259368; calls by dose curve;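 further: NIH/3T3-derived 3T3Gli1-Luc cells carrying a stable Gli1-driven firefly luciferase reporter; series mostly up to about 92 µM; nearly all actives have a fitted effect of over 15% in size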)
# How it was run: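 Stable NIH/3T3 Gli1-Luc reporter clone; 24 hr cpd exposure after a 4 hr settling period; luminescence endpoint.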
# [2] = qHTS assay to identify small molecule antagonists of the sonic hedgehog signaling (Shh) pathway (AID 1259369; calls by dose curve; further: nearly all actives have a fitted effect of over 45% in size; further: potency means the concentration at half of the fitted maximal effect)
# How it was run: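 Gli1 transcriptional reporter (firefly Luc) in NIH/3T3 background, conditioned-medium activated. 24hr exposure, luminescence endpoint.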
# [3] = qHTS assay to identify small molecule agonists of the androgen receptor (AR) signaling pathway in the presence of an antagonist - cell viability counter screen (AID 1259379);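 further: MDA-kb2 human breast cancer cells carrying an MMTV luciferase reporter; series mostly up to about 92 µM; nearly all actives have a fitted effect of over 25% in size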
# How it was run: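 Counter screen for cell viability run in parallel with the AR agonist-mode luciferase assay. MDA-kb2 cells were co-treated with nilutamide (3.0uM final) and compounds, then incubated 16 hr at 37C, and CellTiter-Fluor fluorescence was measured.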
# [4] = qHTS assay to identify small molecule agonists of the estrogen receptor beta (ER-beta) signaling pathway - cell viability counter screen (AID 1259380); further: nearly all actives have a fitted effect of over 30% in size
# How it was run: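 In this qHTS counter screen, HEK293T cells carrying an ER-beta/UAS beta-lactamase reporter, grown in 2% charcoal-stripped FBS, received compound for 16 hr; ATP-based CellTiter-Glo luminescence was then read after 30 min at room temperature.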
# [5] = qHTS assay to identify small molecule antagonists of the estrogen receptor beta (ER-beta) signaling pathway - cell viability counter screen (AID 1259382);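 further: HEK293T cells carrying ER-beta-UAS-bla reporter stimulated with estradiol; series mostly up to about 92 µM; nearly all actives have a fitted effect of over 55% in size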
# How it was run: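 HEK293T ER-beta-UAS-bla, 2% charcoal-stripped FBS; compounds + 1nM E2 16 hr 37C; CellTiter-Glo luminescence, 30 min RT.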
# [6] = target: Estrogen receptor (Homo sapiens) (UniProt P03372); experiment: qHTS assay to identify small molecule agonists of the estrogen receptor alpha (ER-alpha) signaling pathway in the presence of an antagonist (AID 1259383; calls by dose curve; further: top concentration of the series differs between compounds; nearly all actives have a fitted effect of over 15% in size)
# How it was run: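 ER-alpha agonism measured under antagonist challenge: 10.0nM ICI-182,780 (final) plus compound, 15 concentrations, 22hr, VM7Luc4E2 ERE-luciferase cells. Read by luminescence.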
# [7] = qHTS assay to identify small molecule agonists or antagonists of the thyroid stimulating hormone receptor (TSHR) signaling pathway - wild type cell line counter screen (AID 1259384; calls by dose curve)
# How it was run: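 Wild-type HEK293 cells were plated 18 h at 37 C/5% CO2, pin-dosed with compound plus Ro20-1724 medium, held 30 min at room temperature, then given cAMP-d2 and anti-cAMP-cryptate; fluorescence was read after 1 h. Fifteen concentrations, triplicate.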
# [8] = target: Thyrotropin receptor (Homo sapiens) (UniProt P16473); experiment: qHTS assay to identify small molecule antagonists of the thyroid stimulating hormone receptor (TSHR) signaling pathway (AID 1259385; calls by dose curve; further: nearly all actives have a fitted effect of over 20% in size)
# How it was run: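 TSHR-HEK293 cells were plated and held 18 h at 37C/5% CO2, then given compound plus Ro20-1724 and stimulated with TSH at 1.5 ng/mL final. After 30 min at room temperature, cAMP was detected with cAMP-d2/anti-cAMP-cryptate (1 h) by fluorescence.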
# [9] = target: Progesterone receptor (Homo sapiens) (UniProt P06401); experiment: qHTS assay to identify small molecule agonists of the progesterone receptor (PR) signaling pathway (AID 1346784; calls by dose curve; further: nearly all actives have a fitted effect of over 30% in size)
# How it was run: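 Seed PR-UAS-bla HEK 293T cells (2% charcoal-stripped FBS), incubate 6 hr at 37C; add compounds in DMSO, 16 hr at 37C; add LiveBLAzer B/G substrate, 2 hr RT; read fluorescence intensity.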
# [10] = target: Progesterone receptor (Homo sapiens) (UniProt P06401); experiment: qHTS assay to identify small molecule antagonists of the progesterone receptor (PR) signaling pathway (AID 1346795; active means well fitted inhibition curve with a large enough effect in the signal ratio in the repeat runs, not every such curve was filed as active; the % refers to the signal ratio; further: potency means the concentration at half of the fitted maximal effect)
# How it was run: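 Screening used a GripTite HEK293T line with PR-responsive UAS-beta-lactamase. Cells were challenged with compound in the presence of 1 nM R5020 final for 16 hr at 37C; B/G FRET substrate, 2 hr room temperature, fluorescence.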
# [11] = qHTS assay to identify small molecule antagonists of the progesterone receptor (PR) signaling pathway - cell viability counter screen (AID 1346798); further: series mostly up to about 92 µM; nearly all actives have a fitted effect of over 50% in size
# How it was run: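 Measures cytotoxicity in parallel with the PR antagonist reporter read: HEK293T PR-UAS-bla cells get compound and R5020 for 16 hr, and remaining viable cells are quantified by CellTiter-Glo luminescence.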
# [12] = qHTS assay to identify small molecule antagonists of the TGF-beta/Smad signaling pathway - cell viability counter screen (AID 1346824); further: nearly all actives have a fitted effect of over 50% in size
# How it was run: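 SBE-bla HEK 293T cells were plated overnight at 37 C, then given compounds in DMSO plus TGF-beta1 (added as 0.25 ng/mL solution) for 5 hr. After the bla read, CellTiter-Glo was added to the same wells and luminescence read after 30 min at room temperature.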
# [13] = qHTS assay to identify small molecule agonists of the TGF-beta/Smad signaling pathway - cell viability counter screen (AID 1346829); further: top concentration of the series differs between compounds; nearly all actives have a fitted effect of over 45% in size
# How it was run: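 Here the cytotoxicity of library compounds is measured in SBE-bla HEK 293T cells treated for 5 hr, using CellTiter-Glo added to wells already read for the beta-lactamase reporter.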
# [14] = qHTS assay to identify small molecule agonists of the TGF-beta/Smad signaling pathway (AID 1346859; active means well fitted activation curve with a large enough effect in the signal ratio in the repeat runs, not every such curve was filed as active; the % refers to the signal ratio; further: series mostly up to about 77 µM)
# How it was run: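 Beta-lactamase reporter activity downstream of Smad binding elements was measured in stably transfected HEK 293T cells; compounds were incubated for 5 hr, substrate for 2 hr at room temperature.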
# [15] = target: Thyrotropin-releasing hormone receptor (Homo sapiens) (UniProt P34981); experiment: qHTS assay to identify small molecule antagonists of the thyrotropin-releasing hormone receptor (TRHR) signaling pathway (AID 1346877; active means well fitted inhibition curve with a large enough effect in the repeat runs, not every such curve was filed as active; further: series mostly up to about 51 µM)
# How it was run: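 Human TRHR in HEK293 cells; inhibition of the intracellular calcium rise triggered by 1 nM TRH was followed by fluorescence over 3 min. Compounds were run at 15 concentrations, three replicates each.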
# [16] = qHTS assay to identify small molecule agonists of the estrogen receptor alpha (ER-alpha) signaling pathway in the presence of an antagonist - cell viability counter screen (AID 1259386);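 further: series mostly up to about 92 µM; cells exposed to compounds for 22 h at 37 °C before the viability read; nearly all actives have a fitted effect of over 30% in size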
# How it was run: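 Steps: 5-day stripped-FBS culture; seed and incubate 24hr; add ICI-182,780 (10.0nM final); pin 15-point compound titration; incubate 22hr at 37C; add CellTiter-Fluor at 21hr; read fluorescence.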
# [17] = qHTS assay to identify small molecule agonists of the progesterone receptor (PR) signaling pathway - cell viability counter screen (AID 1346799; calls by dose curve; further: nearly all actives have a fitted effect of over 45% in size)
# How it was run: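 Using the same plates as the PR reporter screen, HEK293T PR-UAS-bla cells received compounds for 16 hr at 37C and were then lysed with CellTiter-Glo; luminescence was read 30 min later at room temperature.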
# Sequence of Thyrotropin receptor (Homo sapiens) (P16473 whole entry, looked up): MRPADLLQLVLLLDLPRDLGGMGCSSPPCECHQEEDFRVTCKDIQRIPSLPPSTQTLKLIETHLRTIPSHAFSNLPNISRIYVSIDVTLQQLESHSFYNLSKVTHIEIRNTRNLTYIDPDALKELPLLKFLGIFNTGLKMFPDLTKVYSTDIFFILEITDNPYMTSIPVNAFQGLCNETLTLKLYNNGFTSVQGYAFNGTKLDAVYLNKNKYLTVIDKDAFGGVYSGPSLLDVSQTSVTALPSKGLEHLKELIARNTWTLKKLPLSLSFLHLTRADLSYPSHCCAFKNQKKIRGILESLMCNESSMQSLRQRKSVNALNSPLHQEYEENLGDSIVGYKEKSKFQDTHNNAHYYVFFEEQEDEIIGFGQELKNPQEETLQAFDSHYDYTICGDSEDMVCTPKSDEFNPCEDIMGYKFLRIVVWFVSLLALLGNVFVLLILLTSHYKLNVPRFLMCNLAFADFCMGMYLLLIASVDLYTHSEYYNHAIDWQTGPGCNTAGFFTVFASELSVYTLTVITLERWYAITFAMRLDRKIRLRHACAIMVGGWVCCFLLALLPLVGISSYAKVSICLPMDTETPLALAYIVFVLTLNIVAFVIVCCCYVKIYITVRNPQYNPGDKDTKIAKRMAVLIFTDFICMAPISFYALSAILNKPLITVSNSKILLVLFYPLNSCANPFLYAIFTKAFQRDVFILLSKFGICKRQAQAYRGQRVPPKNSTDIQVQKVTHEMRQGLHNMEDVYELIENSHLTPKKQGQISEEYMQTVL
# Sequence of Estrogen receptor (Homo sapiens) (P03372 whole entry, looked up): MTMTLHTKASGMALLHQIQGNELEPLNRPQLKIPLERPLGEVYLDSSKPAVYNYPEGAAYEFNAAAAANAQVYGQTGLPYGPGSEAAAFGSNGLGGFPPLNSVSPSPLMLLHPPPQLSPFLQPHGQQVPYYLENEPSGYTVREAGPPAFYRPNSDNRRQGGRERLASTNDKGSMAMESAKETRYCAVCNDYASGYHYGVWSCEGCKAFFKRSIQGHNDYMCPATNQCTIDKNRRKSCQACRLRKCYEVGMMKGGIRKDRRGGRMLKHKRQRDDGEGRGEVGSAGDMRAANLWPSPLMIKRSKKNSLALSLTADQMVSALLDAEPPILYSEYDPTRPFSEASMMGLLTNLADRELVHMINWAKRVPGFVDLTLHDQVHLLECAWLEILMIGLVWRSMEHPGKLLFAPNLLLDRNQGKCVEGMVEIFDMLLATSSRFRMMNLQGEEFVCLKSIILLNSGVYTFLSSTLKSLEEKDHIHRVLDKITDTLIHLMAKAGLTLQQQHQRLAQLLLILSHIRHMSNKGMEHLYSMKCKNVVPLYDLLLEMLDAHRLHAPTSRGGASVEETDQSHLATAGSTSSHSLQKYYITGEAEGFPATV
# Sequence of Progesterone receptor (Homo sapiens) (P06401 whole entry, looked up): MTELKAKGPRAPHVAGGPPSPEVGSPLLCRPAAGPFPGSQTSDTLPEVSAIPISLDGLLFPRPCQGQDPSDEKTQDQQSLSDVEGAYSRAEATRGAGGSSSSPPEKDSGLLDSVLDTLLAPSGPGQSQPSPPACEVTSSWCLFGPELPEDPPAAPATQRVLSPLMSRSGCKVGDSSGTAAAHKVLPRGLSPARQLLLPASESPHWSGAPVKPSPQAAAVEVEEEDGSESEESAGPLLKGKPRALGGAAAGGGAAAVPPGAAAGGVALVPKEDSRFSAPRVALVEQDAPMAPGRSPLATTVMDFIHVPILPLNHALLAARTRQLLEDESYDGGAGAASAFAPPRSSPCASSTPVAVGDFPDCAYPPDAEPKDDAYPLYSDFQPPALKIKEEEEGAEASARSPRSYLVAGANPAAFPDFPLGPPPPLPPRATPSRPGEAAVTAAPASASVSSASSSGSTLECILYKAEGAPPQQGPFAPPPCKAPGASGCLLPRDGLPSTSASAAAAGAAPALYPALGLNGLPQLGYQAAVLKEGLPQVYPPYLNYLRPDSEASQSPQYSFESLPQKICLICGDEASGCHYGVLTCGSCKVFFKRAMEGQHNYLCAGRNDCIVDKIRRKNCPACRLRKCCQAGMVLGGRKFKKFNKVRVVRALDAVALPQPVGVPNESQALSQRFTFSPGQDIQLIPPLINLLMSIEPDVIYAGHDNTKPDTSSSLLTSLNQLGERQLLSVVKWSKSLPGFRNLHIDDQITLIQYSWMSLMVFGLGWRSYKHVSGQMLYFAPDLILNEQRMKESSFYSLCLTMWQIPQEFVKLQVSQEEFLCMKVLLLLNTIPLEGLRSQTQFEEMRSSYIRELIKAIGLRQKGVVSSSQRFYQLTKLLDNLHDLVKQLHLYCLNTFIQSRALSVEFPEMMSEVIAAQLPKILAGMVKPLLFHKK
# Sequence of Thyrotropin-releasing hormone receptor (Homo sapiens) (P34981 whole entry, looked up): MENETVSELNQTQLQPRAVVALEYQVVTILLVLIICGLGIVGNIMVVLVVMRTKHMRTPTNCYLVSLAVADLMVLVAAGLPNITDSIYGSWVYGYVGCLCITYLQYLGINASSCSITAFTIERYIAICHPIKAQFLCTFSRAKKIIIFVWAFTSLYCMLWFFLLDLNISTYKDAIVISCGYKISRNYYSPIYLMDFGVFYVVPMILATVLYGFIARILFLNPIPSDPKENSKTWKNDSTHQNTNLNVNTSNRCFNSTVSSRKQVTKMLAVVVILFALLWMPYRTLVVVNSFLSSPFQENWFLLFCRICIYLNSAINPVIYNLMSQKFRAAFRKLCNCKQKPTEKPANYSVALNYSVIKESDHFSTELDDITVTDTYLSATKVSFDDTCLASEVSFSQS
compound,measurement,setting,value
C[C@@H]1CCN(C(=O)[C@H](CCCN=C(N)N)NS(=O)(=O)c2cccc3c2NC[C@H](C)C3)[C@@H](C(=O)O)C1,outcome,[1],inactive
same,Potency,[2],inactive
same,Potency,[3],inactive
same,Potency,[4],inactive
same,Potency,[5],inactive
same,Potency,[6],inactive
same,outcome,[7],inactive
same,Potency,[8],inactive
same,Potency,[9],inactive
same,Potency,[10],inactive
same,Potency,[11],inactive
same,Potency,[12],inactive
same,outcome,[13],inactive
same,outcome,[14],inactive
same,outcome,[15],inactive
Cc1cccc(C)c1NC(=O)C(C)N (stereo unspecified),outcome,[1],inactive
same,Potency,[2],inactive
same,Potency,[3],inactive
same,Potency,[4],inactive
same,Potency,[5],inactive
same,Potency,[6],inactive
same,outcome,[7],inactive
same,Potency,[8],inactive
same,Potency,[16],inactive
same,Potency,[11],inactive
same,Potency,[12],inactive
same,outcome,[13],inactive
same,outcome,[14],inactive
CCc1nccnc1CC,activity change,[1],0.457% [at 18.9 µM]
same,Potency,[2],inactive
same,"activity change, negative = cytotoxicity",[3],1.15% [at 19 µM]
same,"activity change, negative = cytotoxicity",[4],3.58% [at 19 µM]
same,"activity change, negative = cytotoxicity",[5],15.2% [at 19 µM]
same,activation,[6],-0.0927% [at 19 µM]
same,cAMP activity change,[7],-3.22% [at 18.9 µM]
same,"activity change, negative = inhibition",[8],0.0688% [at 19 µM]
same,"activity change, negative = cytotoxicity",[16],1.02% [at 19 µM]
same,activation,[9],0.626% [at 19 µM]
same,Potency,[10],inactive
same,Potency,[11],inactive
same,"activity change, negative = cytotoxicity",[17],-10.8% [at 19 µM]
same,"viability change, negative = cytotoxic",[12],4.47% [at 15.8 µM]
same,"activity change, negative = cytotoxicity",[13],3.37% [at 15.8 µM]
same,activation,[14],1.18% [at 15.8 µM]
same,"activity, negative = inhibition",[15],3.49% [at 10.5 µM]
OC[C@]1(O)OC[C@@H](O)[C@H](O)[C@@H]1O,outcome,[1],inactive
same,Potency,[2],inactive
same,Potency,[3],inactive
same,Potency,[4],inactive
same,Potency,[5],inactive
same,outcome,[7],inactive
same,Potency,[8],inactive
same,Potency,[16],inactive
same,Potency,[9],inactive
same,Potency,[11],inactive
same,Potency,[17],inactive
same,Potency,[12],inactive
same,outcome,[13],inactive
same,outcome,[14],inactive
same,outcome,[15],inactive
O=C1CCCN1C1CCCCC1,outcome,[1],inactive
same,Potency,[2],inactive
same,Potency,[3],inactive
same,Potency,[4],inactive
same,Potency,[5],inactive
same,Potency,[6],inactive
same,outcome,[7],inactive
same,Potency,[8],inactive
same,Potency,[16],inactive
same,Potency,[9],inactive
same,Potency,[10],inactive
same,Potency,[11],inactive
same,Potency,[17],inactive
same,Potency,[12],inactive
same,outcome,[13],inactive
same,outcome,[14],inactive
same,outcome,[15],inactive
CC(C)(C)c1ccc(O)c(O)c1,outcome,[1],inactive
same,Potency,[2],15.9 µM (active) and 6.86 µM (active)
same,Potency,[3],inactive
same,Potency,[4],inactive
same,Potency,[5],inactive
same,outcome,[7],inactive
same,Potency,[8],inactive
same,Potency,[9],inactive
same,Potency,[10],50.2 µM (active) and 44.5 µM (active)
same,Potency,[12],inactive
same,outcome,[13],inactive
same,outcome,[14],inactive
same,outcome,[15],inactive
Nc1ccc(S(=O)(=O)Nc2ccnn2-c2ccccc2)cc1,activity change,[1],-1.14% [at 18.9 µM]
same,Potency,[2],inactive
same,"activity change, negative = cytotoxicity",[3],-0.249% [at 19 µM]
same,"activity change, negative = cytotoxicity",[4],9.8% [at 19 µM]
same,"activity change, negative = cytotoxicity",[5],5.67% [at 19 µM]
same,activation,[6],-0.0289% [at 19 µM]
same,cAMP activity change,[7],3.46% [at 18.9 µM]
same,"activity change, negative = inhibition",[8],0.942% [at 19 µM]
same,"activity change, negative = cytotoxicity",[16],1.05% [at 19 µM]
same,Potency,[10],inactive
same,Potency,[11],inactive
same,"activity change, negative = cytotoxicity",[17],-4.95% [at 19 µM]
same,"viability change, negative = cytotoxic",[12],6.26% [at 15.8 µM]
same,"activity change, negative = cytotoxicity",[13],13.7% [at 15.8 µM]
same,activation,[14],-0.937% [at 15.8 µM]
same,"activity, negative = inhibition",[15],2.52% [at 10.5 µM]
